# PubChem BioAssay (NCI)
# Compounds without any hit were thinned out: in the full panel of roughly 83,000, 20% have a hit.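 Percent growth is the endpoint: 0 to 100 indicates growth inhibition (40 means 60% inhibition), 0 means no net growth, and negative values indicate cell death.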 Values without a mark were called inactive. Active and inactive are the calls of the source. How the source made its calls: active means growth percent below 10; inactive means the rest.
# Tests used:
# Experiment in all cases: NCI-60 one-dose screen, 48 h (100 = growth as untreated, 0 = no growth, -100 = all killed)
# Details in all cases: 10 µM unless noted
# [1] = test system: NCI-H23 lung
# [2] = test system: NCI-H226 lung
# [3] = test system: NCI-H322M lung
# [4] = test system: HOP-62 NSCLC
# [5] = test system: NCI-H460 lung
# [6] = test system: HOP-92 NSCLC
# [7] = test system: NCI-H522 lung
# [8] = test system: A549/ATCC NSCLC
# [9] = test system: 786-0 renal
# [10] = test system: COLO 205 colon
Compound,growth [1],growth [2],growth [3],growth [4],growth [5],growth [6],growth [7],growth [8],growth [9],growth [10]
COC(=O)Cc1nc(C#N)c(N(C)C)o1,95.4%,96.3%,97.2%,96.7%,101%,95.9%,90.3%,95.8%,97.6%,104%
Cc1ccc(-c2cc(C(=O)N3N=C(c4ccc(N)cc4)CC3c3ccc(Cl)cc3)c3ccccc3n2)cc1 (stereo not given),49.4%,72.1%,48.3%,33.9%,12.9%,41.2%,-2.26% (active),21.4%,24.3%,2.01% (active)
NS(=O)(=O)c1ccc(N/C=C/C(=O)c2cc3ccccc3oc2=O)cc1,88%,86.9%,92.9%,84.7%,96.8%,76.1%,96.3%,97.1%,96.1%,102%
CCN(CC)c1ccc(N2C(=O)/C(=C/c3cccs3)SC2=S)cc1,94.8%,93.7%,91.7%,106%,97.8%,6.63% (active),82.9%,92%,95.6%,101%
O=C(CBr)CN1C(=O)c2ccccc2C1=O,95.1%,98.7%,101%,97.9%,108%,-10.6% (active),101%,103%,101%,101%
O=C(c1ccc(Cl)cc1Cl)N1c2ccccc2Sc2ccccc21,73.5%,68%,85.2%,64.7%,18.3%,71.5%,63.7%,54.2%,67%,45%
O=C(CN1C(=O)NC2NC(=O)NC21)N/N=C/c1ccc(Cl)cc1Cl (stereo not given),102%,95.6%,104%,114%,105%,125%,93.3%,110%,96.6%,125%
COc1ccc2nc3cc(Cl)ccc3c(NCCN)c2c1,-33.6% (active),31.8%,-46% (active),-85.8% (active),-71.4% (active),70.7%,-56.6% (active),-84.5% (active),-88.9% (active),-83.2% (active)
COc1ccc(C2=NN(C(=O)c3cc(OC)c(OC)c(OC)c3)C(c3ccc(N(C)C)cc3)C2)cc1 (stereo not given),26.4%,20.6%,48.3%,54.5%,3.74% (active),21.6%,-32.4% (active),30%,13.6%,5.9% (active)
COc1ccc(Cc2nnc(Nc3nc4ccccc4s3)s2)cc1,93%,98.3%,89.1%,108%,102%,85%,100%,99.4%,98.1%,111%
COc1cc2c3c(n(CCCCNCCCn4c5c(c6cc(OC)c(OC)cc6c4=O)C(=O)c4cc6c(cc4-5)OCO6)c(=O)c2cc1OC)-c1cc2c(cc1C3=O)OCO2,95.3%,106%,90.5%,90.5%,106%,87%,86.8%,90.3%,109%,103%
CC1CN=C(c2cccc(-c3ccc(-c4ccccc4)o3)c2)N1 (stereo not given),27.6%,30%,4.39% (active),39.9%,-25.5% (active),-13.1% (active),-64.5% (active),12.2%,-43.6% (active),-82.6% (active)
O=c1nc(Nc2nc3ccccc3s2)[nH]c(=O)c2ccccc12,99.1%,92.8%,105%,91.2%,103%,83.4%,96.8%,106%,96%,112%
Cn1cc(-c2nonc2-c2c[nH]c3ccccc23)c2ccccc21,29.7%,44.5%,33.9%,14.3%,4.95% (active),5.1% (active),-5.43% (active),18.3%,23%,-22.7% (active)
COc1ccc2c(c1)c(-c1nonc1-c1cn(C)c3ccc(OC)cc13)cn2C,59.2%,75.1%,71.1%,32.4%,12.6%,55.6%,18.5%,39.2%,54.5%,32.9%
Oc1c(I)cc(-c2nc3ccccc3s2)cc1CN(Cc1ccccn1)Cc1ccccn1,18.3%,10.5%,15.9%,15.7%,1.59% (active),0.23% (active),4.12% (active),4.74% (active),2.78% (active),14.3%
C[Se]C(=O)CC1=C2C=C(F)C=CC2/C(=C\c2ccc(S(C)=O)cc2)C1C (stereo not given),13.5%,1.21% (active),14.1%,-24.3% (active),-1% (active),-41.4% (active),12.9%,-60.1% (active),3.8% (active),-17.4% (active)
CCCCCCCCn1ccc2cc(NC(=O)Cn3cc(CN4CCC(C)CC4)nn3)ccc21,79.4%,69.9%,28.6%,72.4%,-70.2% (active),21.8%,18.7%,21.1%,0.91% (active),-74.4% (active)
Cc1cccc(NC(=O)CSc2nc3ccc([N+](=O)[O-])cc3[nH]2)c1,69.7%,71%,97.2%,115%,84.7%,21%,61%,82.7%,84.8%,90.1%
CCN(C(=O)N1CCN(c2cc3c(cc2F)c(=O)c(C(=O)O)cn3C2CC2)CC1)c1nc(-c2ccc(C)cc2)cs1,6.95% (active),3.21% (active),10.3%,5.92% (active),8.41% (active),-12% (active),3.2% (active),16.1%,15.6%,-21.2% (active)
COc1cc(C(=O)c2c(N)ncn2-c2ccccc2)cc(OC)c1OC,101%,84%,104%,77.1%,106%,96.2%,50.5%,106%,88.7%,97.4%
O=C1/C(=C/c2cccc([N+](=O)[O-])c2)COc2ccc(O)cc21,89.3%,111%,89.8%,88.2%,92.4%,110%,8.12% (active),89.2%,14.7%,64.6%
NC(=O)c1ccc(NC(=O)c2oc3ccccc3c2-c2cnn(-c3ccccc3)c2)cc1,-21.9% [50 µM] (active),13.9% [50 µM],23.7% [50 µM],5.91% [50 µM] (active),5.78% [50 µM] (active),-27.3% [50 µM] (active),21.4% [50 µM],8.08% [50 µM] (active),-26.8% [50 µM] (active),19.9% [50 µM]
C/C(=C(\c1ccc(OCCN2CCCCCC2)cc1)c1ccc(OC(=O)Cc2ccccc2)cc1)c1ccc(Cl)cc1,48.5%,91.2%,73.5%,7.91% (active),-60.1% (active),49.5%,38.8%,31.7%,-42% (active),-79.7% (active)
C#CCOc1cccc(-c2ncc3cc(NC(=O)CCl)ccc3n2)c1,-13.8% (active),2.41% (active),69.4%,-5.99% (active),27.8%,14.2%,-72.2% (active),73.4%,-81.4% (active),-77.7% (active)
CN1CCN(Cc2ccc(NC(=O)c3cncc(C#Cc4cncc5[nH]ncc45)c3)cc2C(F)(F)F)CC1,7.77% (active),-43.3% (active),13.7%,7.14% (active),3.22% (active),-22.9% (active),23.2%,13.1%,20.6%,1.42% (active)
O=C(OC[C@@H]1CO1)c1cccc2c(=O)c3ccccc3[nH]c12,-58.5% (active),-24.6% (active),-13% (active),-26% (active),-21.8% (active),-25.5% (active),-49.9% (active),-20% (active),-8.54% (active),-37.3% (active)
